Screening data: PubChem, National Center for Advancing Translational Sciences (NCATS)
Sampled rows, rich in hits. Any-hit rate of the full collection: about 17%.
DT40 TDP1 no CPT: qHTS for Inhibitors of human tyrosyl-DNA phosphodiesterase 1 (TDP1): qHTS in cells in absence of CPT; DT40 Tdp1-/- hTDP1 cells, no CPT, ATP luminescence, 48 h; AID 686978, 2013; 15% of 420,000 active; Potency, µM (titrated, usually from 46.2 µM), for the others: at the top dose activity change, negative = growth inhibition, hits mostly inhibitors; further: on the % scale 0 is the no-effect control and ±100 the full control effect; nearly all actives have a fitted effect of over 55% in size
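Growth of hTDP1-complemented DT40 Tdp1-knockout cells is measured by ATP luminescence after at least 48 hr compound exposure at 37 °C, with DMSO substituting for the 20 nM CPT used in the parallel screen.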
TDP1 block: inhibitors of human tyrosyl-DNA phosphodiesterase TDP1; 0.28% of 350,000 active; Potency, µM (doses to about 130 µM), for inactives: at the highest dose activity change, negative = inhibition, hits mostly inhibitors; Q9NUW8; recombinant TDP1, AlphaScreen DNA substrate cleavage; further: on the % scale 0 is the no-effect control and ±100 the full control effect; nearly all actives have a fitted effect of over 40% in size
Target sequence (Q9NUW8 whole entry, looked up): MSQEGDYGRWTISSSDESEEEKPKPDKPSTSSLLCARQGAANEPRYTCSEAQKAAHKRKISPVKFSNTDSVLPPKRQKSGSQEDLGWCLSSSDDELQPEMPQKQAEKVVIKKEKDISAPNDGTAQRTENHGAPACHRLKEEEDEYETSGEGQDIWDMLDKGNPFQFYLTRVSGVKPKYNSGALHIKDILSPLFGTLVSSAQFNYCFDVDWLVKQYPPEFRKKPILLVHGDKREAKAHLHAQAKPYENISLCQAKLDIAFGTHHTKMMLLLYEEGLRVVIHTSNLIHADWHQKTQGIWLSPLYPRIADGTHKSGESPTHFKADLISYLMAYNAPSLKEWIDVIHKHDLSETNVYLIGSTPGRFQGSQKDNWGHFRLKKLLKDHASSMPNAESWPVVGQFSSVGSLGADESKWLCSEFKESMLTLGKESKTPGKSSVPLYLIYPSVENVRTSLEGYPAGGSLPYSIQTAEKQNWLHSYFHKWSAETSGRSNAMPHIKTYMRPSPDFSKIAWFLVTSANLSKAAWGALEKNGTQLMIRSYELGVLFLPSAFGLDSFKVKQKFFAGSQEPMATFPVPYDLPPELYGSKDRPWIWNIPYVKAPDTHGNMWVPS
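Steps: enzyme plus compound, 15 min RT; add biotin/phosphotyrosine-FITC oligonucleotide (15 nM final), react 5 min; add donor/acceptor beads (10 ug/ml final), 10 min; read AlphaScreen. Tdp1 at 1 nM final.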
TDP1 cell CPT: growth inhibition of DT40 Tdp1-/-;hTDP1 cells with camptothecin (screen for TDP1 inhibitors); chicken DT40 Tdp1-/-;hTDP1 cells + 20 nM CPT, ATP luminescence, 48 h; 12% of 420,000 active; Potency, µM (doses to about 46.2 µM), for the others: at the top dose activity change, negative = growth inhibition, actives largely listed as inhibitors; further: on the % scale 0 is the no-effect control and ±100 the full control effect; nearly all actives have a fitted effect of over 55% in size
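Cell growth measured by CellTiter-Glo luminescence after a minimum 48 h, 37 C compound exposure with 20 nM CPT in Tdp1-knockout DT40 cells stably expressing hTDP1, seeded 400/well; qHTS titration format.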
ClpP mod: qHTS Assay for Activators of ClpP; ATP-dependent Clp protease proteolytic subunit (Bacillus subtilis (strain 168)), P80244; purified B. subtilis ClpP, FRET peptide cleavage, 20 min; Potency, µM (top dose mostly 57.5 µM), inactives show at the highest dose activity change, negative = active; 1.9% of 340,000 active; active means well fitted falling curve with a large enough effect; inconclusive means small, poorly fitted or top-dose-only effect; inactive means no such curve, though single readings can be large or run the other way; further: the source files actives as falling curves though it sought activators and does not explain the sign; nearly all actives have a fitted effect of over 65% in size
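FRET quenching reversal measured ClpP activation: 10 microg/mL B. subtilis ClpP at pH 8 with the FRET-FV decapeptide, read at 430 nm after 320 nm excitation. The 20-min minus 0-min signal was scaled between DMSO/no-enzyme wells and ADEP (5.8 microM final).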
An asterisk follows results filed as active; ? = inconclusive; . = no result given; ! = not active in a repeat; [ ] = another dose, or the depositor's remark. Unless noted, the call rests on the fitted dose curve; in most records, active means well fitted curve in the direction sought with a large enough effect; inconclusive means small, poorly fitted or top-dose-only effect, or another doubt; inactive means no such curve, though single readings can be large; an effect the other way counts as inactive or inconclusive. Potency means the concentration at half of the fitted maximal effect.

SMILES	DT40 TDP1 no CPT	TDP1 block	TDP1 cell CPT	ClpP mod
CN1CCC(N(C)c2ncnc3ccc(Br)cc23)CC1	?	8%	?	-1%
Nc1ccccc1N=Cc1c(O)n(CCC2=CCCCC2)c(=O)[nH]c1=O	?	3%	?	-9%
CNC(=O)COC(=O)c1ccc(-c2nc3ccccc3s2)s1	?	-6%	-26%	6.3µM*
CNC(Cc1c[nH]c2ccccc12)C(=O)O (configuration not stated)	?	-8%[56.1 µM]	?	.
Cc1ccc2c(c1)C1CN(C)CCC1N2C(=O)Nc1cccc(C(F)(F)F)c1 (configuration not stated)	?	2%	21µM*	-1%
CC(NC(=O)CNC(=S)N(Cc1ccccc1)Cc1cccnc1)c1ccccc1 (configuration not stated)	?	5%	?	-3%
CC(=O)C1CCC2C3CCC4=CC(=O)CC[C@@]4(C)C3CC[C@]12C (some centres not stated)	15µM*	13%[56.1 µM]	13µM*	.
C/C(=N\N1CCCCCC1)c1c(O)n(-c2ccc(Cl)cc2)c(=O)[nH]c1=O	21µM*	-3%	?	.
NC(N)=NN=C(/C=C/c1ccc([N+](=O)[O-])o1)/C=C/c1ccc([N+](=O)[O-])o1	3µM*	.	3µM*	.
CCc1cccc(NC(=O)Cn2c(=O)oc3cc(S(=O)(=O)N4CCOCC4)ccc32)c1	15µM*	4%	23µM*	1%
CCNc1cc(N2CCN(C)CC2)ccc1[N+](=O)[O-]	-5%	-3%	-18%	.
O=C(OCc1ccccc1)N1CCC2CC1c1cc(N3Cc4ccccc4-n4nncc4C3)ccc12 (configuration not stated)	5.8µM*	.	7.3µM*	-17%
Cc1ccccc1CCNCc1cc2cccc(C)c2[nH]c1=O	16µM*	-8%	16µM*	-27%
COC(=O)C1=C(c2ccc(-c3ccccc3)c(F)c2)C[C@@H]2CC[C@H]1N2C(=O)N1CCc2cc(OC)c(OC)cc2C1	?	5%	?	-14%
COc1ccc(N2C(=O)NC(=O)C(CCc3ccncc3)(CCc3ccncc3)C2=O)cc1	-17%	6%	-21%	0%
COc1ccc(-[n+]2c(-c3ccccc3)cc(-c3ccc(C)cc3)cc2-c2ccccc2)cc1	1.2µM*	.	2.6µM*	.
COc1cccc(C(=O)C2CN(C)CC2c2ccc(Cl)cc2)c1 (configuration not stated)	?	-3%	?	1%
O=C(O)[C@@H]1CCN1	.	6%[56.1 µM]	.	.
O=C(Cl)/C=C/C(=O)Cl	.	3%	.	.
CCOC(=O)[C@]12Cc3cc(N(C)C)ccc3[C@H]1N(Cc1ccccc1)C(=O)c1ccccc12	6.5µM*	.	13µM*	?
Cc1ccc(C(=O)N[C@@H](C)CN2C3=NC[C@H](Cc4ccccc4)N3C[C@H]2Cc2ccc(O)cc2)cc1Br	16µM*	.	15µM*	0%
O=C1NC(=O)N(Cc2ccc(F)cc2)C(=O)/C1=C/c1cccs1	8.2µM*	-5%	12µM*	-1%
CN1CCN(c2ccc(Cl)cc2N)CC1	-25%	-7%	-4%	-1%
CC12CCC3C(=CCc4cc(O)ccc43)C1CCC2=O (configuration not stated)	-34%	4%	?	.
O=[N+]([O-])c1nccn1CC(O)CN1CC1 (configuration not stated)	10µM*	.	12µM*	-4%
SMILES	DT40 TDP1 no CPT	TDP1 block	TDP1 cell CPT	ClpP mod
Cc1nc2ccccc2n1C1CCN(Cc2nnnn2CCc2ccccc2)CC1	?	4%	?	-1%
CN1c2ccc([N+](=O)[O-])cc2CC2(C(=O)NC(=O)N(c3ccc(Br)cc3)C2=O)C1c1ccccc1 (configuration not stated)	18µM*	7%	18µM*	-2%
CCC(=Nc1ccc(Cc2ccncc2)cc1)c1c(O)n(C)c(=O)n(C)c1=O	5µM*	1%	5µM*!	0%
Cc1nc2cc([N+](=O)[O-])ccc2c(=O)n1-c1cccc(Br)c1	18µM*	.	?	-1%
Cc1ccc(CNC(=O)C(=O)NCC(c2cccnc2)N2CCN(c3ccc(F)cc3)CC2)cc1 (configuration not stated)	3.3µM*	-4%	4.1µM*	1%
CC(C)NC(=O)N1CCC2(CC1)CCN(C(=O)Oc1ccccc1)CC2	?	.	-8%	.
Brc1ccc2c(c1)-n1nncc1CN(CC1CCCCC1)C2	-27%	.	-19%	-2%
CC(C)(C)OC(=O)NCc1ccc(CNC(=O)c2[nH]cnc2C(=O)Nc2ccccc2F)cc1	7.3µM*	.	13µM*	24%
CCOP(=O)(OCC)C1(O)C(=O)Nc2ccc(Br)cc21 (configuration not stated)	16µM*	5%	?	0%
CCOC(=O)N(C)C(=O)CSP(=S)(OCC)OCC	.	15%	.	.
Nc1c(C(=O)NCc2ccco2)c2nc3ccccc3nc2n1CCN1CCCCC1	23µM*	4%	23µM*	-20%
COc1ccc(C(=O)C2CCCN(C3CSCCSC3)C2)c(C)c1 (configuration not stated)	?	2%	?	.
Clc1ccc(C2(Cn3cncn3)OCCO2)c(Cl)c1	-23%	4%	-4%	.
Cc1ccccc1Cn1cccc(C(=O)Nc2nc3ccccc3s2)c1=O	16µM*	-2%	16µM*	-17%
O=[N+]([O-])c1ccc(Nc2ccccc2)cc1	-20%	4%	?	-1%
COc1ccc(NS(=O)(=O)c2ccc3c(c2)CCCN3C(=O)C2CCC2)cc1OC	3.7µM*	1%	2.6µM*	1%
Cc1ccc(C)c(N2CCN(C(=O)C3CCCN(S(=O)(=O)c4cccc5nsnc45)C3)CC2)c1 (configuration not stated)	7.3µM*	0%	5.8µM*	1%
COc1ccccc1N1CCN(Cc2cc(C)c(C)cc2O)CC1	21µM*	0%	23µM*	1%
CCOc1ccc(/C=C/c2nc(C#N)c(NCc3ccccc3)o2)cc1	1.2µM*	2%	?	4%
